# Only some compounds are listed: those with a hit (about 5.4% of all), similar ones and a draw of the others.
# rCAG binder = binds r(CAG) RNA repeats; AID 651821; 1.3% of 370,000 active; r(CAG) RNA repeat, TO-PRO-1 dye displacement fluorescence; inhibition, % at 3 µM;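 active = inhibition above the plate cutoff, the mean of all test compounds on that plate plus 3 SD, cut at about 35% in these data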;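 also: higher means more dye released from RNA so lower well fluorescence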
# APOBEC3G inh = inhibitors of human APOBEC3G DNA deaminase | Q9HC16 | recombinant A3G, ssDNA deamination FAM/TAMRA fluorescence | inhibition, % at 20 µM | 0.28% of 330,000 active;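 active = inhibition of at least 40% at 20 µM, with no more than 30% in the related APOBEC3A deaminase screen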
# aDG glyco act = alpha-DG glycosylation activation | AID 624168 | activation, % at 10 µM | Pro5-aDG cells, alpha-DG glycosylation AlphaScreen (IIH6); 0% Pro5, 100% B10-LARGE cell signal | 0.22% of 360,000 active;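 active = activation of at least 8% versus controls, or a plate z-score of at least 8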;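 also: Pro5 are CHO cells carrying HIG-tagged alpha-DG that lacks glycosylation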
# A3A deaminase = blocks human APOBEC3A ssDNA deamination; inhibition, % at 20 µM; recombinant A3A, FAM/TAMRA ssDNA deamination fluorescence; P31941; 0.41% of 330,000 active; AID 493011;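 active = at least 40% inhibition at 20 µM here, with at most 30% in a related deaminase screen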
# Target sequence (P31941 whole entry, looked up): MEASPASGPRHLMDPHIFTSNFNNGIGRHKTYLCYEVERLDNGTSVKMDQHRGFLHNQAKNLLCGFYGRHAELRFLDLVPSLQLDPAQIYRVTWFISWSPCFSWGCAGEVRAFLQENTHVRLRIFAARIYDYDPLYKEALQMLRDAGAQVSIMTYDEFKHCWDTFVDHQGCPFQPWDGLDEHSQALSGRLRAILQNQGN
# ALR H2O2 inh = blocks human ALR sulfhydryl oxidase activity | purified ALR, DTT oxidation, H2O2 HRP-luminol luminescence | inhibition, % (no concentration beside the values) | 3.8% of 290,000 active | AID 485317;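 active = mean replicate inhibition above about 79%, with every replicate also reaching it, limit read from the data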
# Target sequence (P55789 whole entry, looked up): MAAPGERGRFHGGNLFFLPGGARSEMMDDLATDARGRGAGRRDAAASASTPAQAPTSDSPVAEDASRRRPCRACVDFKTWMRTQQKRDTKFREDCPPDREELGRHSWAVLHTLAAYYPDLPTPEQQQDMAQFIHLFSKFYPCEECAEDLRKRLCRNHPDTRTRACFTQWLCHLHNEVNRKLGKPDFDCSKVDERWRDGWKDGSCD
# PHOSPHO1 block = PHOSPHO1 (human) inhibition. 1.1% of 290,000 active. Q8TCT1. recombinant PHOSPHO1, absorbance phosphatase assay. inhibition, % at 13.3 µM; in the data active = inhibition above about 60%
# rCAG binder conf = r(CAG) RNA repeat binding, confirmation; 70% of 4,300 active; inhibition, % at 3 µM; AID 652065; TO-PRO-1 dye displacement fluorescence; shares compounds with rCAG binder;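 active = inhibition above a per-plate cutoff, the mean inhibition of sample wells plus 3 SD, cut at about 35% in these data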;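 also: loss of TO-PRO-1 fluorescence as compound displaces dye from 1x1 AA loop RNA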
# DNA CAG counter = disrupts DNA CAG TO-PRO-1 complex, flagging rCAG hits. shares compounds with rCAG binder. d(CAG) DNA oligo TO-PRO-1 dye displacement, fluorescence. inhibition, % at 3 µM. 94% of 4,300 active. AID 652068;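 active = inhibition above its plate's cutoff, the mean test-well inhibition plus 3 SD, cut at about 4.8% in these data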;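 also: hits displace the dye from DNA and so lower well fluorescence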
# Numbers stand for hits; . = inactive; / = not tested or not shown.
SMILES,rCAG binder,APOBEC3G inh,aDG glyco act,A3A deaminase,ALR H2O2 inh,PHOSPHO1 block,rCAG binder conf,DNA CAG counter
Cc1cccc(Cc2cnc(N3C(=N)SC(c4ccccc4)C3=O)s2)c1 (configuration not stated),39.6,.,.,.,/,.,53.3,18.4
Cc1ccc(Cn2nnc3c2-c2ccccc2S(=O)(=O)N(C(C)(C)C)C3)cc1,.,/,/,/,/,/,/,/
CCc1cc2ccccc2nc1SCC(=O)Nc1cc(OC)c(OC)cc1C(=O)O,52.8,.,.,.,.,.,45.3,12.8
Cc1ccc(S(=O)(=O)NCC2CCN(C(=O)C(=O)c3cc4ccccc4o3)CC2)cc1,.,/,/,/,/,/,/,/
Cc1ccc(NC(=S)N(Cc2ccco2)C2CCN(C(C)C)CC2)cc1,37.1,.,.,.,.,.,.,.
COc1cc(/C=C2\C(=N)N3N=C(S(C)(=O)=O)SC3=NC2=O)cc(OC)c1OCCOc1cccc(C)c1,51,.,.,.,.,.,89,69
C=CCN1C(=O)[C@@H](CC(=O)NCC23CC4CC(CC(C4)C2)C3)[C@]2(C(=O)OCC)CCCCC/C=C/12,.,/,/,/,/,/,/,/
COc1ccc(C2=NN(c3ccccc3)C(=O)/C2=C\c2ccc(O)c(OC)c2)cc1,56.6,.,.,.,.,.,65.9,28.6
CN1C(=O)CSC1=Nc1ccc(Br)cc1,.,.,.,.,/,/,/,/
CCCN1CCS(=O)(=O)N(Cc2cn(Cc3ccccc3)nn2)C(C(=O)OC)C1 (configuration not stated),.,/,/,/,/,/,/,/
O=C(O)c1cc(NN=C2c3ccccc3-c3ccccc32)ccc1Cl,92.6,.,.,.,/,.,80.7,50.1
CC(C)C[C@H]1CNC(=O)C(=O)N1C[C@H]1CCCN1C[C@H](CC(C)C)N1C[C@H](Cc2ccccc2)N(CCc2ccccc2)C(=O)C1=O,.,/,.,/,/,/,/,/
Cc1csc(Nc2ccc(Cl)cc2)n1,.,.,.,.,.,.,/,/
O=C(NCC1CCCO1)c1ccc2c(=O)n(-c3ccc(F)cc3)c(=S)[nH]c2c1 (configuration not stated),.,.,.,.,.,.,/,/
COc1ccc(/C=C2\SC(=S)N(NS(=O)(=O)c3ccc(C)cc3)C2=O)c(OC)c1,87,.,.,.,.,.,85,58
CCCc1cc(=O)[nH]c(SCC(=O)Nc2sc3c(c2C#N)CCC(C)C3)n1 (configuration not stated),66.2,.,.,.,89.3,.,52.7,19.9
Cc1ccc(S(=O)(=O)Oc2ccc(/C=C3\C(=N)N4N=C(S(C)(=O)=O)SC4=NC3=O)cc2)cc1,63,.,.,.,92,.,88,66
CC(=O)/C(=N\Nc1ccccc1)Sc1nnc(-c2ccccc2)n1-c1ccccc1,.,.,.,.,.,.,/,/
CCn1c(-c2cc(C3CC3)nc3ccccc23)n[nH]c1=S,.,.,.,.,.,.,/,/
O=C(O)c1c2c(nc3ccc(S(=O)(=O)N4CCC(C(=O)NC5CCCCCC5)CC4)cc13)CCCC2,36,.,.,.,/,.,41,13
C[C@H](O)[C@@H]1CN2CCc3ccc(N4CCOCC4)cc3[C@@H]2C[C@@H]1N(C)C(=O)c1ccccc1F,.,/,/,/,/,/,/,/
Cc1ccccc1CN1CCCCC(NC(=O)Nc2ccccc2-c2ccccc2)C1=O (configuration not stated),.,/,/,/,/,/,/,/
O=C(O)COc1ccc(/C=C/C(=O)c2ccc(C3CCCCC3)cc2)cc1,48,.,.,.,/,.,68,29
CCC(C)(C)C1CCC(=NNc2nc3ccccc3[nH]2)CC1 (configuration not stated),.,.,.,.,.,.,/,/
Cc1cc(NS(=O)(=O)c2ccc(NC(=O)CSc3nnc(-c4ccco4)n3C)cc2)nc(C)n1,.,.,.,.,.,.,/,/
SMILES,rCAG binder,APOBEC3G inh,aDG glyco act,A3A deaminase,ALR H2O2 inh,PHOSPHO1 block,rCAG binder conf,DNA CAG counter
COc1nc(OC)nc(Oc2ccc(Cl)cc2[N+](=O)[O-])n1,.,.,.,.,.,.,/,/
COc1cc(C2c3c([nH]c(=O)[nH]c3=O)Nc3ccc4ccccc4c32)ccc1O (configuration not stated),43,.,.,.,.,.,.,8.2
Cc1ccnc2c(N3C(=O)C4C5c6ccccc6C(c6ccccc65)C4C3=O)cccc12 (configuration not stated),47,.,.,.,.,.,.,4.4
Cn1c(SCC(=O)Nc2ccc(Br)cn2)nnc1C1CC1,.,.,.,.,.,/,/,/
O=C(CSc1nnc(-c2ccco2)n1-c1ccc(Cl)cc1)Nc1ccc(S(=O)(=O)Nc2nccs2)cc1,61.9,/,/,/,/,/,56.6,19.9
CCc1ccc(/C=C2/SC(=S)N(CCC(=O)Nc3ccc(C(=O)O)cc3)C2=O)cc1,.,.,.,.,.,.,/,/
Cc1ccc(-c2nnc(SCC(=O)NN=Cc3c[nH]c4ccccc34)n2-c2ccccc2)cc1,.,/,/,/,/,/,/,/
CNC(=O)/C(C#N)=C/c1cn(CC(=O)OC)c2ccccc12,.,.,.,.,.,.,/,/
Cc1ccc(C(=O)N(NC2=NS(=O)(=O)c3ccccc32)S(=O)(=O)c2ccc(C)cc2)cc1,64,.,.,.,.,.,44,13
CCOC(=O)C1=C(C)Nc2ccccc2N/C1=N\S(=O)(=O)c1ccc(Cl)cc1,35.2,.,.,.,.,/,.,4.9
Cc1ccc(S(=O)(=O)N2CCCC(C(=O)NCc3ccco3)C2)cc1 (configuration not stated),.,/,/,/,/,/,/,/
Cc1ccccc1C(=O)NC(=S)N(C)C1CCCCC1,.,.,.,.,.,.,/,/
CCOC(=O)N1CCC2(CC1)C(C#N)=C(N)Oc1c2c(C)nn1-c1cccc(Cl)c1,35.9,.,.,.,.,.,.,15.7
CCOC(=O)[C@]12CCCC=C1N(CCCOC)C(=O)[C@@H]2CC(=O)NCC12CC3CC(CC(C3)C1)C2,.,/,/,/,/,/,/,/
Cc1ccc(S(=O)(=O)N(CC(=O)Nc2ccccc2C(=O)O)c2ccc(Cl)cc2)cc1,61.6,.,.,.,.,.,58.4,17.9
CC(=O)c1c(O)c(C)c(O)c2c1OC1=CC(=O)C(C(C)=O)C(=O)[C@@]12C (some centres not stated),42,.,.,.,/,.,.,.
COc1ccc(-c2noc(CSc3nc4ccccc4c(=O)n3-c3ccccc3)n2)cc1OC,.,.,.,.,.,.,/,/
Cc1ccc(CNC(=O)c2ccc3c(=O)[nH]c4c(C(=O)NCC5CCCO5)sc(=S)n4c3c2)cc1 (configuration not stated),61,.,.,.,.,.,92,74
COc1cc(C(=O)NCCNC(=O)c2ccco2)cc(OC)c1OC,45.8,/,.,/,/,/,42.6,12.6

# High-throughput results deposited in PubChem by several laboratories.
